Consider nine molecules from PubChem BioAssay (Tox21).

Each structure is given as a SMILES string. Results filed as inconclusive are left out. Unmarked numbers belong to inactive results. Activity calls are given as the source filed them. Unless noted, the call rests on the fitted dose curve; in most records, active means well fitted curve in the direction sought with a large enough effect in the repeat runs; inconclusive means weak or mixed curves; inactive means no such curve, though single readings can be large; an effect the other way counts as inactive or inconclusive.

Assay [1] is described as follows: qHTS assay to identify aromatase inhibitors - cell viability counter screen (AID 743084;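 further: cells stimulated with testosterone during compound exposure; nearly all actives have a fitted effect of over 55% in size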; further: potency means the concentration at half of the fitted maximal effect). (qHTS replaces the single test concentration by a dilution series.)
Assay [2] in a line: qHTS assay to identify small molecule that activate the aryl hydrocarbon receptor (AhR) signaling pathway - cell viability counter screen (AID 743086).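 Further: HepG2 liver cells carrying the AhR DRE luciferase reporter; series mostly up to about 70 µM; nearly all actives have a fitted effect of over 45% in size.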 In short, it runs like this:
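HepG2-AhR-luc (HG2L7.5c1) cells, 4000/well, were preincubated 5 h at 37C, exposed to compound in qHTS format for 24 hr at 37C, then given CellTiter-Fluor for 30 min; viability was read as fluorescence in the reporter wells.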

Assay [3] addresses Peroxisome proliferator-activated receptor gamma (Homo sapiens) (UniProt P37231). Put plainly: qHTS assay to identify small molecule antagonists of the peroxisome proliferator-activated receptor gamma (PPARg) signaling pathway (AID 743191; calls by dose curve; further: series mostly up to about 63 µM; nearly all actives have a fitted effect of over 30% in size). The method in brief:
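GeneBLAzer PPARg UAS-bla HEK293H cells carrying a UAS-driven beta-lactamase reporter were plated at 3000 cells/well, preincubated 5 h at 37C, then given compound for 17 h at 37C; LiveBLAzer B/G FRET substrate was read after 1 h at room temperature.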

Assay [4] in a line: qHTS assay for small molecule agonists of the antioxidant response element (ARE) signaling pathway (AID 743202; active means well fitted activation curve with a large enough effect in the signal ratio in the repeat runs, not every such curve was filed as active; the % refers to the signal ratio). The method in brief:
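Following a 16 h, 37 C exposure of reporter HepG2 cells (ARE-driven beta-lactamase, 2,000 cells/well) to compounds, FRET substrate was applied for 2 h at room temperature and fluorescence intensity recorded.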

Assay [5] in a line: qHTS assay for small molecule activators of the heat shock response signaling pathway - cell viability counter screen (AID 743209). Further: nearly all actives have a fitted effect of over 50% in size. The method in brief:
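Viability of HSE-bla HeLa cells is measured with CellTiter-Glo in the wells already used for the reporter read. Compound exposure lasts 5 h at 37 C, and luminescence is read after 30 min at room temperature.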

Assay [6] in a line: qHTS assay for small molecule activators of the heat shock response signaling pathway (AID 743210; active means well fitted activation curve with a large enough effect in the signal ratio in the repeat runs, with a control signal flat, not every such curve was filed as active; the % refers to the signal ratio; further: series mostly up to about 63 µM). The method in brief: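 Heat shock element–beta-lactamase HeLa reporter cells; qHTS with compounds for 5 h at 37 C; detection by FRET substrate fluorescence after 2.5 h at RT.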
Assay [7] in a line: qHTS assay to identify small molecule agonists of the peroxisome proliferator-activated receptor delta (PPARd) signaling pathway - cell viability counter screen (AID 743211). Further: nearly all actives have a fitted effect of over 55% in size. The method in brief:
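Viability of GeneBLAzer PPARd UAS-bla HEK293H cells was assessed after 17 h compound incubation at 37C, using CellTiter-Glo reagent added after the reporter read and luminescence recorded 30 min later.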

Assay [8] has as its target Peroxisome proliferator-activated receptor delta (Homo sapiens) (UniProt Q03181). Put plainly: qHTS assay to identify small molecule agonists of the peroxisome proliferator-activated receptor delta (PPARd) signaling pathway (AID 743212; calls by dose curve). In short, it runs like this: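 Beta-lactamase reporter read by fluorescence (LiveBLAzer B/G FRET, 2 h, room temperature). Test agents, in DMSO, incubated at 37 C with PPARd-bla HEK293H cells.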

The nature of assay [9]: qHTS assay to identify small molecule antagonists of the peroxisome proliferator-activated receptor delta (PPARd) signaling pathway - cell viability counter screen (AID 743213). Further: nearly all actives have a fitted effect of over 50% in size. The method in brief: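 HEK293H cells with the PPARd UAS-bla reporter, co-treated 17 h at 37 C with compounds and L165041 (300 nM final), were lysed with CellTiter-Glo. Luminescence indicated viable cell content.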

Assay [10] has as its target Peroxisome proliferator-activated receptor delta (Homo sapiens) (UniProt Q03181). Put plainly: qHTS assay to identify small molecule antagonists of the peroxisome proliferator-activated receptor delta (PPARd) signaling pathway (AID 743215; active means well fitted inhibition curve with a large enough effect in the signal ratio in the repeat runs, not every such curve was filed as active; the % refers to the signal ratio;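 further: cells stimulated with agonist L165041 at 300 nM final during compound exposure; series mostly up to about 62 µM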). The method in brief: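 Plated HEK293H PPARd-bla cells rested 5 h at 37 C and 5% CO2. Compound, then agonist L165041 at 300 nM final, was added; 17 h at 37 C followed. Substrate loading, 2 h room temperature, fluorescence measured.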

The target in assay [11] is Bile acid receptor (Homo sapiens) (UniProt Q96RI1). Put plainly: qHTS assay to identify small molecule antagonists of the farnesoid-X-receptor (FXR) signaling pathway (AID 743217; active means well fitted inhibition curve with a large enough effect in the signal ratio in the repeat runs, not every such curve was filed as active; the % refers to the signal ratio). In short, it runs like this:
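Screen of the Tox21 10K library in quantitative HTS format using FXR-UAS-bla HEK 293T reporter cells. Agonist chenodeoxycholic acid, 50 uM final, added with compounds; 16 h incubation at 37 °C; beta-lactamase FRET fluorescence measured.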

Assay [12] can be described thus: qHTS assay to identify small molecule agonists of the farnesoid-X-receptor (FXR) signaling pathway - cell viability counter screen (AID 743218). Further: nearly all actives have a fitted effect of over 45% in size. In short, it runs like this:
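Viability of FXR-bla HEK 293T cells is measured by ATP-based CellTiter-Glo luminescence following 16 h compound treatment at 37 C and a prior 2 h room-temperature beta-lactamase substrate step.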

Assay [13] addresses Bile acid receptor (Homo sapiens) (UniProt Q96RI1). Put plainly: qHTS assay to identify small molecule agonists of the farnesoid-X-receptor (FXR) signaling pathway (AID 743220; active means well fitted activation curve with a large enough effect in the signal ratio in the repeat runs, not every such curve was filed as active; the % refers to the signal ratio). In short, it runs like this:
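FXR-UAS-bla HEK 293T cells carrying a UAS-driven beta-lactamase reporter were plated for 5 h at 37C/5% CO2, then exposed to DMSO-dissolved Tox21 10K compounds for 16 h at 37C. A LiveBLAzer B/G FRET substrate was loaded for 2 h at room temperature before fluorescence reading.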

A short description of assay [14]: qHTS assay to identify small molecule antagonists of the farnesoid-X-receptor (FXR) signaling pathway - cell viability counter screen (AID 743221; active means well fitted cell-killing curve with a large enough effect in the repeat runs, not every such curve was filed as active; further: nearly all actives have a fitted effect of over 50% in size). In short, it runs like this: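 Quantitative HTS of the Tox21 10K library run in parallel with the beta-lactamase reporter read. HEK 293T cells carrying a UAS-driven bla reporter got compound and 50 uM CDCA (final) for 16 h; ATP-based luminescence followed.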

Assay [15] deals with Peroxisome proliferator-activated receptor gamma (Homo sapiens) (UniProt P37231). Put plainly: qHTS assay to identify small molecule agonists of the peroxisome proliferator-activated receptor gamma (PPARg) signaling pathway (AID 743094; active means well fitted activation curve with a large enough effect in the signal ratio in the repeat runs, not every such curve was filed as active; the % refers to the signal ratio). The method in brief:
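Reporter activation was scored by fluorescence of cleaved LiveBLAzer B/G substrate (1 h, room temperature) in PPARg-bla HEK293H cells previously treated 17 h at 37C with DMSO-dissolved compounds.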

A short description of assay [16]: qHTS assay to identify small molecule antagonists of the peroxisome proliferator-activated receptor gamma (PPARg) signaling pathway - cell viability counter screen (AID 743194). Further: nearly all actives have a fitted effect of over 55% in size. The method in brief:
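PPARg-UAS-bla HEK293H cells were plated, rested 5 h at 37 C, then treated with compounds plus rosiglitazone (50 nM final) for 17 h at 37 C; viability was then read by CellTiter-Glo luminescence after 30 min at room temperature.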

Assay [17] can be described thus: qHTS assay for small molecule agonists of the antioxidant response element (ARE) signaling pathway - cell viability counter screen (AID 743203; calls by dose curve; further: nearly all actives have a fitted effect of over 55% in size). In short, it runs like this:
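Viability counter screen: stably transfected ARE-bla HepG2 line, 16 hrs compound exposure at 37C/5% CO2, ATP-based CellTiter-Glo luminescence measured in the reporter wells.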

Assay [18] concerns the target Vitamin D3 receptor (Homo sapiens) (UniProt P11473). Put plainly: qHTS assay to identify small molecule antagonists of the vitamin D receptor (VDR) signaling pathway (AID 743223; active means well fitted inhibition curve with a large enough effect in the signal ratio in the repeat runs, not every such curve was filed as active; the % refers to the signal ratio). The method in brief: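 Fluorescence from LiveBLAzer B/G FRET substrate, read after 2 h at room temperature, reflects beta-lactamase reporter activity in VDR-bla cells treated 16 h at 37C with compounds and agonist 1alpha,25-dihydroxyvitamin D3 (3 nM final).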

The target is the same in assay [19]. Put plainly: qHTS assay to identify small molecule agonists of the vitamin D receptor (VDR) signaling pathway (AID 743222; calls by dose curve). In short, it runs like this:
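Fluorescence from cleaved LiveBLAzer B/G FRET substrate served as readout. VDR-bla cells had been treated 16 h at 37C with test compounds in DMSO, following a 4 h settling period, and substrate was loaded for 2 h at RT.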

The target in assay [20] is Aryl hydrocarbon receptor (Homo sapiens) (UniProt P35869). Put plainly: qHTS assay to identify small molecule that activate the aryl hydrocarbon receptor (AhR) signaling pathway (AID 743085).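 Further: HG2L7.5c1 human HepG2 liver cells with stably integrated DRE-driven firefly reporter; series mostly up to about 70 µM; nearly all actives have a fitted effect of over 15% in size.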 In short, it runs like this:
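Steps: seed HepG2-AhR-luc cells; allow 5 h at 37C; pin-transfer test compound or vehicle; incubate 24 h at 37C; add viability dye (30 min, 37C) and read fluorescence; add luciferase substrate (30 min, RT) and read luminescence.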
On the % scale 0 is the no-effect control and ±100 the full control effect.

Chain of Vitamin D3 receptor (Homo sapiens) (P11473 whole entry, looked up): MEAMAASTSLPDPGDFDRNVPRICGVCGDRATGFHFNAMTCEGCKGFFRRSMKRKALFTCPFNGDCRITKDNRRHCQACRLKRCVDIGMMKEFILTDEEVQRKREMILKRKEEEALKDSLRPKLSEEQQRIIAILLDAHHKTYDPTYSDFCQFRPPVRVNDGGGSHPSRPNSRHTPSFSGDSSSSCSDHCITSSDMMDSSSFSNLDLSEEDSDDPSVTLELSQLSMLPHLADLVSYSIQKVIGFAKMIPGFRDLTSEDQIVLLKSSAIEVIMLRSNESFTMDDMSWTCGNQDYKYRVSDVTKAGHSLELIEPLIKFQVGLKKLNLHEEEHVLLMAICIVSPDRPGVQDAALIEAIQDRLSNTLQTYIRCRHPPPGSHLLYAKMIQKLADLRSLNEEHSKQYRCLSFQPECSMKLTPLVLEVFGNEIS
Chain of Peroxisome proliferator-activated receptor delta (Homo sapiens) (Q03181 whole entry, looked up): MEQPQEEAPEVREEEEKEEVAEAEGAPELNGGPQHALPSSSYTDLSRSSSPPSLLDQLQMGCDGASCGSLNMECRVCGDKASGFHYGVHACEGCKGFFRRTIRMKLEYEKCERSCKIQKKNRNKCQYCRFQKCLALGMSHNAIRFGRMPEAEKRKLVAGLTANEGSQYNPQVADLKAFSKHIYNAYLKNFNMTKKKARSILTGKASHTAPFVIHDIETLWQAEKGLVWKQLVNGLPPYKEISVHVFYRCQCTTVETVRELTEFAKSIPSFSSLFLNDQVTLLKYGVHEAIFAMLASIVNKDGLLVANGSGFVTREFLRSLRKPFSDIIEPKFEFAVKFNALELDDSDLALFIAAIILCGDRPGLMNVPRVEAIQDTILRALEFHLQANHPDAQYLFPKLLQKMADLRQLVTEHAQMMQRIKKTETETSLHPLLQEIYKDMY
Chain of Bile acid receptor (Homo sapiens) (Q96RI1 whole entry, looked up): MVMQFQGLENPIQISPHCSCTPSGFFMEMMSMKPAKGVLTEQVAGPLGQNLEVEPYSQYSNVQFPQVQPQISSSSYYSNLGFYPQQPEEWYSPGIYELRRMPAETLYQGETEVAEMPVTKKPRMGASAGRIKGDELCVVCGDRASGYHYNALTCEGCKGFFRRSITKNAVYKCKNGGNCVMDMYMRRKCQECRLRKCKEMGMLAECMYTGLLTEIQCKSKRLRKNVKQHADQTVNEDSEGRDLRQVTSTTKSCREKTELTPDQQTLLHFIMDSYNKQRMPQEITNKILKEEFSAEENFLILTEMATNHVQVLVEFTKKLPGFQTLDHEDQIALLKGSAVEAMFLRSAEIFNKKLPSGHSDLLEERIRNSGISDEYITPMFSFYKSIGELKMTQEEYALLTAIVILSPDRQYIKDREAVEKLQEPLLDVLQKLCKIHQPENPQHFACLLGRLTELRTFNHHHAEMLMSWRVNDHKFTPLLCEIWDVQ
Chain of Peroxisome proliferator-activated receptor gamma (Homo sapiens) (P37231 whole entry, looked up): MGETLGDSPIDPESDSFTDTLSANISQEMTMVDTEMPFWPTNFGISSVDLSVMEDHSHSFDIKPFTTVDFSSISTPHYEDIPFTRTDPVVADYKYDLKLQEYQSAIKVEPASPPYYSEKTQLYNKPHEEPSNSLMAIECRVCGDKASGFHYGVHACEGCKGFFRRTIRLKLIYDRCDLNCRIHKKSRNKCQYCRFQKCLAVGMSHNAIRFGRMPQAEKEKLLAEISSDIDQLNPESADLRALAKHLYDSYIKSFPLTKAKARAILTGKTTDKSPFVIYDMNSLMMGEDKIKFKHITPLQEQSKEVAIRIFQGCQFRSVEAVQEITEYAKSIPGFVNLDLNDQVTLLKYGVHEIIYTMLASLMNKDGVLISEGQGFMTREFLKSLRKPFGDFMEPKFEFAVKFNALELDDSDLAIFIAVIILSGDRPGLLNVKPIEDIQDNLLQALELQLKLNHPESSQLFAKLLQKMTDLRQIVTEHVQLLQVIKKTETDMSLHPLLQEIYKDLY
Chain of Aryl hydrocarbon receptor (Homo sapiens) (P35869 whole entry, looked up): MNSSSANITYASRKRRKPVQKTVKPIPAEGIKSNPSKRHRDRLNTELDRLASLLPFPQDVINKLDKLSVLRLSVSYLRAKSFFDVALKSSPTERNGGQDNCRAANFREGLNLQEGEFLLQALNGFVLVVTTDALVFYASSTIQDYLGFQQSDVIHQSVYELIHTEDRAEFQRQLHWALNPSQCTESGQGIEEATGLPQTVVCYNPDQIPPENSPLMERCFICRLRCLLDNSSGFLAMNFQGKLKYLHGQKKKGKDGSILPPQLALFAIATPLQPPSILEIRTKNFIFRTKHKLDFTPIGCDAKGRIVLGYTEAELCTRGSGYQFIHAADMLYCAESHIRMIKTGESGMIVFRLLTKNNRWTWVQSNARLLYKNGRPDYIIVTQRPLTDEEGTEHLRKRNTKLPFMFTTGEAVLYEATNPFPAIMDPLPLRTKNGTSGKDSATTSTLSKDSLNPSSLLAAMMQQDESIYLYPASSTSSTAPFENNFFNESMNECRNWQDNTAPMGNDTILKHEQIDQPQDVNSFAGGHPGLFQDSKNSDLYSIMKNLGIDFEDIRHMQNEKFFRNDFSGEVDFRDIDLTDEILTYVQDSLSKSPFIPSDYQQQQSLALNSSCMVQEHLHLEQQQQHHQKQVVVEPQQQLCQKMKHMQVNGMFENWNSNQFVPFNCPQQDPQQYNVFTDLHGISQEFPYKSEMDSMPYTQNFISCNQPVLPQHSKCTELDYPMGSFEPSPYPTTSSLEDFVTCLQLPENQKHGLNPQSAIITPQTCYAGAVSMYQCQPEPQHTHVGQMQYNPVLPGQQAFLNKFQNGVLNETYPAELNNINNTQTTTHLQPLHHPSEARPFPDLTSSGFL

Regarding `O=C(O)Cc1cccc(-c2cc(CCCCCCc3ccc(O[C@H]4O[C@H](CO)[C@@H](O)[C@H](O)[C@@H]4O)c(-c4cccc(CC(=O)O)c4)c3)ccc2O[C@H]2O[C@H](CO)[C@@H](O)[C@H](O)[C@@H]2O)c1`, the Potency entry in assay [1] and in assay [2] was “inactive” each time. Further, the ratio activity, negative = inhibition was -5.32% [at 0.55 µM] in [3] and -1.95% [at 0.575 µM] in [10]. The activation in assay [4] is -7.76% [at 0.756 µM]; in [6], 0.0325% [at 0.55 µM]; in [8] it was -0.0045% [at 0.55 µM]; in [13] it was 5.49% [at 0.55 µM]. Besides, the activity change, negative = cytotoxicity in assay [5] is -0.941% [at 0.55 µM]; in assay [7], 4.03% [at 0.55 µM]; in [14] it was 0.163% [at 0.55 µM]. Also, the viability change, negative = cytotoxic in assay [9] is 9.66% [at 0.575 µM]; in assay [12], 5.41% [at 0.55 µM]. The activity change, negative = inhibition in assay [11] is -1.58% [at 0.55 µM].

As for `Nc1c(NC/C=C\COc2cc(CN3CCCCC3)ccn2)c(=O)c1=O`, in [1], the Potency is 13.3 µM (active). In addition, the call in assay [15], in assay [16], in assay [17], in assay [5], in [6] and in assay [7] was inactive. Also, the molecule was classed as inactive in [8], in assay [9], in assay [11], in assay [13], in assay [14] and in [18]. Moreover, the Potency entry in assay [3] was “inactive”.

For the molecule `CCCCC(CC)CNC(=O)CC(C)OC(=O)CCC(=O)O` (centres undefined), the call in [16], in [17], in assay [5], in assay [6], in [7] and in assay [8] was inactive. Also, the outcome in assay [9], in assay [10], in assay [11], in [13], in assay [14] and in assay [19] was inactive. Also, the outcome in [18] was inactive. Further, in assay [4], the Potency entry was “inactive”.

As for `CC(CC(=O)O)CC(C)(C)C` (centres undefined), the Potency entry in [20], in [2], in assay [4] and in [12] was “inactive” each time. Besides, the molecule was classed as inactive in assay [15], in [16], in [17], in assay [5], in assay [6] and in assay [7]. In addition, the outcome in assay [8], in [9], in assay [11], in assay [13], in assay [14] and in assay [19] was inactive. In [18], the molecule was classed as inactive.

For the molecule `O=C(/C=C/c1ccccc1)NCCO`, the Potency entry in [1], in assay [2] and in assay [4] was “inactive” each time. The outcome in assay [16], in [17], in assay [5], in assay [6], in assay [7] and in assay [8] was inactive. Further, the call in assay [9], in assay [10], in assay [14], in assay [19] and in assay [18] was inactive.

Consider `CO/N=C(/C(=O)N[C@@H]1C(=O)N2C(C(=O)O)=C(Cn3nnc(C)n3)CS[C@H]12)c1csc(N)n1`, for which the Potency result in assay [2], in assay [4] and in assay [12] was “inactive” each time. Besides, the molecule was classed as inactive in [16], in assay [17], in assay [5], in [6], in assay [7] and in assay [9]. In addition, the result in assay [11], in assay [13], in [14], in assay [19] and in assay [18] was inactive.

For the molecule `CC(=O)N1CCN(c2ccc(O)cc2)CC1`, the Potency entry in assay [3] and in assay [12] was “inactive” throughout. The outcome in assay [16], in assay [17], in assay [5], in [6], in assay [7] and in assay [9] was inactive. In addition, the outcome in assay [14] and in assay [18] was inactive.

Consider `CC(C)C(=O)Nc1cccc(C(F)(F)F)c1`, for which the Potency result in [4] and in [12] was “inactive” each time. The result in assay [17], in assay [5], in assay [6], in assay [7], in [8] and in assay [9] was inactive. Further, the molecule was classed as inactive in assay [14], in assay [19] and in assay [18].

Regarding `c1ccccc1`, the Potency entry in assay [3], in assay [4] and in assay [12] was “inactive” in each case. The molecule was classed as inactive in assay [16], in assay [17], in assay [5], in [6], in assay [7] and in [8]. The call in assay [9], in assay [10], in assay [11], in assay [13], in [14] and in [19] was inactive. For the same molecule, in assay [18], the call was inactive.
